Experimental data: PubChem BioAssay AID743445 (Broad Institute, 2014)
The campaign covered roughly 310,000 compounds. About 1,700 (0.55%) were called active. No stated cut-off is given here; in the data, active means inhibition above about 50%; inactive means the rest. The full list was thinned out, with actives kept by preference.

Target: Histone-lysine N-methyltransferase NSD2 (Homo sapiens) (UniProt O96028)
Assay: NSD2 histone methyltransferase inhibitors, primary screen, biochemical, AlphaScreen, single concentration, set 2 (AID 743445)
Details: NSD2 peptide methylation, 120 min, at 12.5 µM, active compounds read high

Sequence of Histone-lysine N-methyltransferase NSD2 (Homo sapiens) (O96028 whole entry, looked up): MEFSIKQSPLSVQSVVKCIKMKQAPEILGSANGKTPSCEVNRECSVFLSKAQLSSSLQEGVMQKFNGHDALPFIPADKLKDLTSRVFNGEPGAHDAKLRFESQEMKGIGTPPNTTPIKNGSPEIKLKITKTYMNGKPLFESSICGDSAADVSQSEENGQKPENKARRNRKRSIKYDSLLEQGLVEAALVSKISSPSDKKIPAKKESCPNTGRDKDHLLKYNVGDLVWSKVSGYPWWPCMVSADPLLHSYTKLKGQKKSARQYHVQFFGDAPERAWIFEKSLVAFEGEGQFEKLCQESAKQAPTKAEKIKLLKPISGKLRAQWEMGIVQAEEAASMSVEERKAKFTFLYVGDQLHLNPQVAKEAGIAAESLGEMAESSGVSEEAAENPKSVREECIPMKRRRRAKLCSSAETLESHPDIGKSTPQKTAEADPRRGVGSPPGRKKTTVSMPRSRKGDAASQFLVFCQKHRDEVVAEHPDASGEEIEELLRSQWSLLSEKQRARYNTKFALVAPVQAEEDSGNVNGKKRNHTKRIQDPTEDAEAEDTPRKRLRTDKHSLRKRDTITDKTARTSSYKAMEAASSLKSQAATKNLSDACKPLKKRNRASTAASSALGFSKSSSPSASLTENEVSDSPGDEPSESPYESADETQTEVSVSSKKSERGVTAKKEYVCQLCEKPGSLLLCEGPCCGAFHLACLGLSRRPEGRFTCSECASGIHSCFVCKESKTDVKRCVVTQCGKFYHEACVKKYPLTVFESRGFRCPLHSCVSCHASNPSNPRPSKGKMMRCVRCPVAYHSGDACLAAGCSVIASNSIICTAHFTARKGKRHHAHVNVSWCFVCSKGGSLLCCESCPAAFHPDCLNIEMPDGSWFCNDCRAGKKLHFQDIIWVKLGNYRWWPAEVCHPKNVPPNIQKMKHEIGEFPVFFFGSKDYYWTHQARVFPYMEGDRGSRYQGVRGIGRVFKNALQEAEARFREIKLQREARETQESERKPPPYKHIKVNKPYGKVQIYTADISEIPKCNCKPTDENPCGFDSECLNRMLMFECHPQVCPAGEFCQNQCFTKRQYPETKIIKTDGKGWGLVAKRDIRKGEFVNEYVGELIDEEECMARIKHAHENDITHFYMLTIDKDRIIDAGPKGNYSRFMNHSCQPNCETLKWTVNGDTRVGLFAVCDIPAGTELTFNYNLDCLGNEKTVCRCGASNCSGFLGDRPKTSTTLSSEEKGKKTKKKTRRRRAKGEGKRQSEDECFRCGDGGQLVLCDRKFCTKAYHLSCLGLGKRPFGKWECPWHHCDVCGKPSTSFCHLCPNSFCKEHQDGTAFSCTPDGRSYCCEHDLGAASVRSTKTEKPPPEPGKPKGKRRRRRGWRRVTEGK

inhibition, inactive:
COc1ccc(-c2cc(NC=O)c3ncc(-c4cc(OC)c(OC)c(OC)c4)n3c2)c(OC)c1 2.63%, CCc1ccccc1NC(=O)CSc1nnc(-c2cccs2)o1 3.02%, CN(C)S(=O)(=O)c1cccc(NC(=O)COC(=O)/C=C/c2cccs2)c1 -17%, CC(=O)Nc1ccc(S(=O)(=O)Nc2ccc(N3CCCCC3)cc2)cc1 11.4%, CC(=O)Oc1ccc2c(c1)C(=O)c1ccccc1C2=O 4.31%, COc1ccccc1CCNC(=O)C1CCN(c2nc(C)cc(C)n2)CC1 -3.97%, CCN1CCN(CCNC(=O)c2ccc3c(c2)NC(=O)/C(=C\c2cccc(Cl)c2)S3)CC1 2.99%, CCOc1ccc(CCN2C(=O)c3cccnc3C2=O)cc1OCC -2.42%, O=C(CSc1nnc(-c2ccccc2)n1Cc1ccco1)Nc1ccccc1-c1ccccc1 6.7%, CCN(CC)c1ccc(NC(=O)c2ccc(Cl)nc2)cc1 2.22%, O=C(Nc1ccc(N2CCOCC2)cc1)C1=COCCO1 -0.182%, O=C(Nc1ccc(Cl)cc1)C1Cc2c(-c3ccc4c(c3)OCO4)ccnc2O1 (stereo unspecified) -1.29%, C=CCn1c(SCC(N)=O)nnc1-c1ccccc1OC -2.46%, COc1ccccc1C(=O)CSc1nnc(-c2ccccn2)n1-c1ccccc1 -4.28%, COc1cccc(CSc2nnc(-c3cccnc3)n2Cc2ccccc2)c1 2.07%, CCCCN(C=O)c1c(CC)nc2c(OCc3ccccc3C(=O)OC)cccn12 2.37%, O=C(CSc1nnnn1-c1ccccc1)NCc1ccco1 -2.53%, O=C(NC1CCCCC1)c1ccc(-c2ccc(Cl)cc2)o1 -1.75%, COc1ccc(CN(CCN2CCOCC2)C(=O)c2ccc(C)cc2)cc1OC 6.86%, Cc1ccc(NC(=O)C(C)Sc2nc(C)cs2)cc1 (stereo unspecified) -1.63%, CCN1CCN(C(=O)C2CCCN(S(=O)(=O)c3ccc(OC)c(OC)c3)C2)CC1 (stereo unspecified) -0.758%, C/C(=N\O)C1(C)N(O)C(C)(C)C(c2ccc(Br)cc2)=[N+]1[O-] (stereo unspecified) -1.39%, COC(=O)CNC(=O)c1ccccc1[N+](=O)[O-] 0.597%, COc1cccc(-c2cc3nc(NCc4ccccc4OC)n(C)c(=O)c3s2)c1 -2.63%, CCc1ccc(NC(=O)Cn2nnc(C(=O)NCc3ccc(OC)cc3)c2N)cc1 -10.9%, Cc1occc1C(=O)N/N=C/c1ccc(-c2cccc([N+](=O)[O-])c2)o1 1.62%, O=C(NNS(=O)(=O)Cc1ccccc1)c1ccc([N+](=O)[O-])cc1 -3.19%, O=C(NCC1COc2ccccc2O1)c1ccc(NC(=O)c2cc(F)ccc2F)cc1 (stereo unspecified) -0.735%, COC(=O)CC1CCc2cc(C)cc(C(CC(C)C)NC(=O)[C@H](CC(C)C)NC(=O)OCc3ccccc3)c2O1 (stereo partly specified) -2.73%, COC(=O)c1nc(NC(=O)c2ccc(C(C)(C)C)cc2)n[nH]1 -1.33%, CC(=O)c1c(C)[nH]c(C(=O)NCCCN2CCCC2)c1C 7.16%, COc1cccc(N2CCN(CC(=O)N(C)Cc3ccc(F)cc3)CC2)c1 2.97%, COC(=O)c1ccc(CSc2nnc(N)s2)o1 -2.67%, CCOC(=O)[C@]12CCCC=C1N(CCC1=CCCCC1)C(=O)[C@H](CC(=O)NCCCCc1ccccc1)C2 1.69%, COc1cc(NC(=O)c2cc(-c3ccc(F)cc3OC(C)C)n[nH]2)cc(OC)c1OC -1.66%, CCOc1ccc2nc(NC(=O)C3CC3)sc2c1 -0.715%, COc1ccccc1N(C)S(=O)(=O)c1ccc(C(=O)N2CCC(C(N)=O)CC2)cc1 -2.68%

inhibition, active:
Cc1ccc(C(=O)Cn2cc([N+](=O)[O-])nc2C)cc1 55.2%, O=c1[nH]c(CN2CCOCC2)nc2cc(Cl)ccc12 108%, C/C(=N/NC(=O)CCc1ccccc1)c1ccco1 51.2%, O=C(CNC(=O)c1ccccc1)Oc1ccc([N+](=O)[O-])cc1 53.4%, COC(=O)CCCCC1=CCC2C(=O)C=C(O)C2C1 (stereo unspecified) 62.2%, C=CCNCCCCOc1ccccc1 73.8%, NC1=CC(=O)C(=O)c2cccnc21 122%, Cc1[nH]n(-c2ccccc2)c(=O)c1N=Nc1ccccc1C(=O)N1CCCCC1 56.8%, Cc1ccc(S(=O)(=O)/N=C2\C=C(NS(=O)(=O)c3ccc(C)cc3)C(=O)c3ccccc32)cc1 186%
